High-throughput results deposited in PubChem by NMMLSC.
BoNT F protease – BoNT/F light chain protease inhibitors, primary screen, biochemical, flow cytometry, MLPCN library; Botulinum neurotoxin type F light chain protease (Clostridium botulinum); Multiplex microsphere protease cleavage assay; inhibition, % at 10 µM; 0.22% of 360,000 active; AID 588497, 2011; in the data active = inhibition above about 35%, passing the limit was not always enough; inconclusive = no clear call, values can overlap the other calls; note: plate controls were buffer without enzyme for full effect and enzyme alone for no effect
Anthrax LF prot – Bacillus anthracis LF protease inhibitors, primary screen, biochemical, multiplex microsphere, MLPCN library. AID 588501, 2011. inhibition, % at 10 µM. Lethal factor (Bacillus anthracis), P15917. multiplex microsphere protease cleavage assay. 0.12% of 360,000 active; note: plate controls were buffer without enzyme for full effect and enzyme alone for no effect
Target sequence (P15917 whole entry, looked up): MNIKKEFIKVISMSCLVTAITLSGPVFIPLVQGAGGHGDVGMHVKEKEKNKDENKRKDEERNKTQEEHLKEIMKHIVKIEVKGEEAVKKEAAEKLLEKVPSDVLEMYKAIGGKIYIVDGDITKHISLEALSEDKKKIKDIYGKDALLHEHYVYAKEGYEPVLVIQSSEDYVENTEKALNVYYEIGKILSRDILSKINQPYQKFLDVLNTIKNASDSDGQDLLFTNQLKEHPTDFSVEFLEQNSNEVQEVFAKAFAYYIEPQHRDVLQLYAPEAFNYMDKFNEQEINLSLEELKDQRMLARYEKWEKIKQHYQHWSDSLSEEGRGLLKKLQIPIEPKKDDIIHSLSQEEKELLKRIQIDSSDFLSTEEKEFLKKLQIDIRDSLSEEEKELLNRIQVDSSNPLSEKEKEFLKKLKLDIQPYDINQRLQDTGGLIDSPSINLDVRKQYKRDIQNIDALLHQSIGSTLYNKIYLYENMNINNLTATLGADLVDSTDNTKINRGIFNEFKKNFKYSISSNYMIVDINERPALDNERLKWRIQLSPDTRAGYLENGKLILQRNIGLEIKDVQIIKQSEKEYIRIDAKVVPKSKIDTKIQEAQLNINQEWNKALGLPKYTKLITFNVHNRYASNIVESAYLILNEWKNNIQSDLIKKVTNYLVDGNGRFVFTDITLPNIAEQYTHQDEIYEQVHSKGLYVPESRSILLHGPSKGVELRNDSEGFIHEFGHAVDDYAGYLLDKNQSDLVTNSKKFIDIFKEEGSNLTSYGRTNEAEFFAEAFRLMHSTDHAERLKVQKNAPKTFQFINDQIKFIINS
Autofluor counter – flagged as autofluorescent in microsphere protease counterscreen | compound autofluorescence counterscreen, microsphere flow cytometry; hits give high values | fluorescence intensity (no concentration beside the values) | 3.1% of 360,000 active | AID 624483; in the data active = fluorescence intensity above about 16000; inconclusive = no clear call, values can overlap the other calls
BoNT-A LC inh2 – BoNT/A light chain protease inhibitors, primary screen, biochemical, flow cytometry, MLPCN library. Botulinum neurotoxin type A light chain protease (Clostridium botulinum A str. ATCC 3502). multiplex microsphere protease substrate cleavage. inhibition, % at 10 µM. 0.17% of 360,000 active. AID 588499, 2011; note: plate controls were buffer without enzyme for full effect and enzyme alone for no effect
Numbers without * were called inactive; ? = inconclusive. Rows were chosen to be rich in hits. Some 3.5% of all compounds tested hit in one or more screens of this group. Cut-off read from the data, not from the text of the source, unless noted: active = inhibition above about 30%; inconclusive = no clear call, values can overlap the other calls; inactive = below that.

SMILES	BoNT F protease	Anthrax LF prot	Autofluor counter	BoNT-A LC inh2
CN1CCN(C2OC(=O)c3ccccc32)CC1 (stereo unspecified)	-3	1	17143*	-2
O=C(O)CCCC(=O)Nc1nc2n(n1)C(c1ccc(F)cc1)CC(c1ccc(Cl)cc1)N2 (stereo unspecified)	7	1	21330*	4
Cc1cc(C(=O)Nc2nc3ccc(S(C)(=O)=O)cc3s2)c(C)o1	0	-5	22296*	2
CC(C)NC(=O)CSc1nnc(-c2ccc(S(=O)(=O)N3CCCC3)cc2)n1CC1CCCO1 (stereo unspecified)	-5	1	3214	0
COc1ccc(S(=O)(=O)Nc2ccc3c(c2)OCO3)cc1OC	-2	0	18331*	?
O=C(Nc1ccc(Cl)cc1C(=O)NCc1cccnc1)c1ccco1	2	-4	23145*	?
Cc1ccccc1-n1c(O)c(/C=C2/C(c3ccccc3)=Nc3ccccc32)c(=O)[nH]c1=O	-2	17	1715	47*
COc1ccc(Cl)cc1NC(=O)NC(C)c1ccncc1 (stereo unspecified)	-4	0	17204*	-2
Cc1ccc(C(C)NC(=O)CSc2ccc(S(=O)(=O)N3CCOCC3)cn2)cc1C (stereo unspecified)	2	-7	4149	-1
CS(=O)(=O)N(CC(=O)O)c1ccc(Oc2ccccc2)cc1	0	-4	20680*	0
Cc1ccc2c(c1)N(Cc1cccc(F)c1)C(=O)C(C)O2 (stereo unspecified)	-10	5	3691	2
O=C(c1cc(C2CC2)nc2ccc(Br)cc12)N1N=C(C(F)F)CC1(O)C(F)F (stereo unspecified)	-1	-2	22047*	2
CCOc1ccc(N=C/C=C/c2ccccc2)c(O)c1	-72	0	3275	35*
C[C@H]1CN([C@@H](C)CO)C(=O)CCCn2nncc2CO[C@H]1CN(C)C(=O)NC1CCCCC1	-2	3	3456	0
O=C(NC(c1ccc(F)cc1)c1ccc2ccccc2n1)C1CCN(Cc2cccc(C(F)(F)F)c2)CC1 (stereo unspecified)	-4	-6	4050	-1
CC(C)Cn1cc(-c2cccc3nccn23)cn1	2	6	3946	0
CCOC(=O)C(Cc1ccccc1)(NC(C)=O)C(=O)OCC	2	-4	4348	0
O=C(Nc1c(F)cc(F)cc1Br)c1ccco1	13	-1	14520	?
CCOc1ccccc1OCC(=O)NC1CCSc2ccccc21 (stereo unspecified)	-13	-5	3258	0
Cc1ccc2[nH]c(=O)c(CN(CC3CCCO3)S(=O)(=O)c3cccc4nsnc34)cc2c1 (stereo unspecified)	7	-1	9718	1
COC(=O)c1cc(OC)c(OC)cc1NC(=O)C1CCC(=O)N1S(=O)(=O)c1ccc(C)cc1 (stereo unspecified)	-2	0	9381	0
CO/N=C/c1cc([N+](=O)[O-])ccc1Sc1ccc(C)cc1	2	-1	21195*	?
CCN(CC)C(=O)[C@H]1C[C@H](CC(=O)NCCc2ccccn2)C(=O)N2CCc3c([nH]c4cc(CCC(=O)N(C)C)ccc34)[C@]12C	-6	-1	3573	0
COCCn1c(=O)sc2ccccc2c1=O	-8	-3	3463	1
COC(=O)CSc1nnc(Cc2cc(=O)[nH]c(=O)[nH]2)n1-c1cccc(OC)c1	4	-2	3913	0
SMILES	BoNT F protease	Anthrax LF prot	Autofluor counter	BoNT-A LC inh2
Cc1ccc(C(=O)O/N=C/c2c(C(F)(F)F)nn(C)c2Sc2ccc(Cl)cc2)cc1	4	-1	2769	0
OC(c1ccccc1)(c1nc(-c2cc3ccccc3o2)cs1)C(F)(F)F (stereo unspecified)	6	0	3995	0
Cc1cc(C)n(C(=O)COc2ccc(Cl)cc2Cl)n1	23	3	5427	4
Cc1ccc(C)c(-c2cc(C(=O)Nc3nccs3)c3ccccc3n2)c1	-5	2	24181*	-1
CCC(=O)N1CCC(C)(C(=O)Nc2nccc3ccccc23)C1 (stereo unspecified)	-6	2	2905	0
COc1ccc(N2C3=[N+](CCCC3)CC2(C)O)cc1 (stereo unspecified)	-4	-4	16662*	-3
Cc1ccc(-c2nc(CSCC(=O)N3CCCC3)c(C)o2)cc1	-4	-4	23517*	-3
Cc1ccc(C(=O)Nc2nc3ccc(S(C)(=O)=O)cc3s2)s1	3	-1	21772*	2
COc1cccc(OC)c1C(=O)N1CCN(c2c(Cc3ccccc3)c(C)nc3ncnn23)CC1	-15	-7	26771*	-13
CCn1c(O)c(C=C2N=c3ccccc3=N2)sc1=S	6	10	4186	13
CC1CCCC(NC(=O)COC(=O)Cc2ccccc2)C1C (stereo unspecified)	8	-20	17041*	7
O=C(Nc1nc(-c2ccccc2)cs1)c1cccc([N+](=O)[O-])c1	-6	-3	20697*	-3
Cc1ccccc1CNC(=O)Cc1cccs1	0	-2	2431	1
CCN1C(=O)/C(=C/N(C)C)c2ccccc21	-5	2	16312*	0
CCc1cccc(C)c1NC(=O)c1cc(C)oc1C	0	-4	22641*	2
O=C(N/N=C/c1ccc(O)cc1O)c1ccc(NC(=O)C2CCCCC2)cc1	4	36*	4739	2
CN(c1ccccc1)S(=O)(=O)c1cccc(Cl)c1Cl	-3	0	4955	0
C[C@@H]1CN([C@H](C)CO)C(=O)CCCn2cc(nn2)CO[C@H]1CN(C)C(=O)Nc1ccccc1C(F)(F)F	-5	2	3749	0
Cn1c(=O)n(CCC(=O)O)c2ccccc21	-6	0	3405	0
CC(NS(=O)(=O)c1ccccc1)C(c1cccs1)N1CCN(c2ccccc2)CC1 (stereo unspecified)	-7	-3	17711*	-4
O=C1CC(N2C(=O)/C(=C/C=C/c3ccccc3)SC2=S)C(=O)N1c1ccccc1 (stereo unspecified)	21	35*	2114	64*
O=C1c2ccccc2C(=Nc2ccccc2)C1c1cccc(Br)c1 (stereo unspecified)	-2	-10	21729*	1
COCCn1c(C)cc(C(=O)COC(=O)CCS(=O)(=O)c2ccc(C)cc2)c1C	-12	-5	6959	-4
CC1=CC(=C2C(=O)NC(=O)NC2=O)C=C(C(F)(F)F)N1C(C)C	3	-13	21183*	3
